{"source": "PubChem BioAssay (NCATS)", "note": "Inconclusive results are not listed. Active and inactive are the calls of the source. The call rests on the fitted dose curve; in most records, active means well fitted cell-killing curve with a large enough effect; inconclusive means small, poorly fitted or top-dose-only effect; inactive means flat fitted curve, though single readings scatter."}
{"experiment": "Cellular viability qHTS for adrenocortical cancer (ACC) cell line NCI-H295R (AID 1963990); further: nearly all actives have a fitted effect of over 60% in size", "conditions": "CellTiter-Glo ATP luminescence, 48 h; series mostly up to 46.1 µM; activity change, negative = viability loss: at the top concentration", "from_the_text": "PI: Naris Nilubol, MD Surgical Oncology Program, National Cancer Institute (NCI) National Institute of Health (NIH), Bethesda, Maryland Adrenocortical cancer (ACC) is a rare malignancy with poor survival outcomes and few treatment options. Currently, mitotane is the only FDA-approved therapy for ACC. Although adjuvant radiation therapy is rarely utilized, it has the potential to improve survival in select cases. Through a quantitative high-throughput drug screen (qHTS), we identified auranofin (AF), a thioredoxin reductase (TXNRD) inhibitor, as a promising candidate drug. This study aims to evaluate whether AF can enhance the efficacy of radiation therapy in the treatment of ACC. Two human ACC cell lines, SW-13 and NCI-H295R, were screened using the National Center for Advancing Translational Sciences (NCATS) Pharmaceutical Collection (NPC) and the Mechanism Interrogation PlatE (MIPE) library (~4,991 compounds). CellTiter-Glo (Cat # G7570, Promega, Madison, WI) was utilized to measure cell viability. Described herein are the results of the corresponding viability assay.\nPROTOCOL TABLE (as described by Inglese J, Shamu CE and Guy RK. 2007) SEQUENCE No. (e.g., 1, 2, 3, etc.); […] (e.g., Cells, Incubation, Reagent, etc.); VALUE; DESCRIPTION. 1; Cells; 5 uL; white, solid-bottom, 1536-well tissue-culture treated plates. 2; Time; overnight culture at 37C with 5% CO2. 3; Compounds and control; 23 nL; Kalypsis pin tool (Wako USA) equipped with a 1536-well pin head to transfer to the assay plates. 4; Time; 48 hours; 37C with 5% CO2. 5; Reagent; 4 uL; CellTiter-Glo luminescent substrate mix. 6; Time; 20 min at room temperature. 7; Detection; Luminescence; ViewLux plate reader NOTES (numbers refer to Sequence numbers above) 1. NCI-H295R cells were harvested from a T175 flask and resuspended in ITS-supplemented DMEM serum-free medium at a concentration of 300 000 cells/mL. Then 5 uL of resuspended cells were dispensed into each well of white, solid-bottom, 1536-well tissue-culture-treated plates using a multidrop combi dispenser. The plates were covered with stainless steel gasket lids. 2-3. The plates were cultured overnight at 37C with 5% CO2. Twenty-three nL of compounds (eight selected concentrations from the NPC / MIPE) or positive control (10 mM stock of bortezomib) in DMSO was transferred to each well of the assay plate using a pin tool (Kalypsys, San Diego, CA, USA). The final concentration of the compounds in the 5 uL assay volume ranged from 0.5 nM to 46 uM. 4-6. After 48 hours of incubation at 37C and 5% CO2, 4 uL of CellTilter-Glo luminescent substrate mix (Promega, Madison, WI, USA) was added to each well. Then the plates were incubated for 20 minutes at room temperature. 7. After incubation, luminescence was measured using a ViewLux plate reader (PerkinElmer, Waltham, MA, USA) with a clear filter was used to measure the number of metabolically competent cells. To determine compound activity in the qHTS assay, the titration-response data for each sample was plotted and modeled by a four-parameter logistic fit yielding IC50 and efficacy (maximal response) values. Raw plate reads for each titration point were normalized relative to positive control ([…], 100% inhibition) and DMSO-only wells (basal, 0%). REFERENCES: Inglese J, Shamu CE and Guy RK, Reporting data from high throughput screening of small molecule libraries, Nature Chemical Biology, 2007, 3(8): 438-441. doi.org/10.1038/nchembio0807-438."}
{"smiles": "COc1cc(CC#N)cc(OC)c1OC", "activity change, negative = viability loss": "-7.54% (inactive)"}
{"smiles": "O=C(O)c1nn(Cc2ccc(Cl)cc2Cl)c2ccccc12", "activity change, negative = viability loss": "-17.3% (inactive)"}
{"smiles": "C[C@]12CC[C@H]3[C@@H](CCC4=CC(=O)CC[C@@H]43)[C@@H]1CC[C@@H]2OC(=O)CCC1CCCCC1", "activity change, negative = viability loss": "-23.7% (inactive)"}
{"smiles": "OCCCBr", "activity change, negative = viability loss": "-27.7% [at 92.7 µM] (inactive)"}
{"smiles": "C[C@H](Nc1ncnc2nc[nH]c12)c1nc2ccc(F)cc2c(=O)n1-c1ccccc1", "activity change, negative = viability loss": "-6.54% (inactive)"}
{"smiles": "COP(=O)(OC)C(O)C(Cl)(Cl)Cl", "note": "(stereo not given)", "activity change, negative = viability loss": "-18.7% (inactive)"}
{"smiles": "CC(C)=CC1C(C(=O)OCc2cccc(Oc3ccccc3)c2)C1(C)C", "note": "(stereo not given)", "activity change, negative = viability loss": "-21.8% (inactive)"}
{"smiles": "COC(=O)[C@]12CCC(C)(C)C[C@H]1[C@H]1C(=O)C=C3[C@@]4(C)C=C(C#N)C(=O)C(C)(C)[C@@H]4CC[C@@]3(C)[C@]1(C)CC2", "Potency": "3.98 µM (active)"}
{"smiles": "CN(C)CCc1c[nH]c2cccc(O)c12", "activity change, negative = viability loss": "-18.9% [at 92.7 µM] (inactive)"}
{"smiles": "CCOC(=O)C1(c2ccccc2)CCN(CCc2ccc(N)cc2)CC1", "activity change, negative = viability loss": "0.524% (inactive)"}
{"smiles": "CN1C[C@@H](NS(=O)(=O)N(C)C)C[C@@H]2c3cccc4c3c(cn4C)C[C@H]21", "activity change, negative = viability loss": "-0.0625% (inactive)"}
{"smiles": "COc1cc(C)[nH]c(=O)c1CNC(=O)c1c(C)n([C@H](C)C2CCOCC2)c2ccccc12", "activity change, negative = viability loss": "-1.15% (inactive)"}
{"smiles": "CNC(=O)c1ccc(N2C(=S)N(c3ccc(C#N)c(C(F)(F)F)c3)C(=O)C23CCC3)cc1F", "activity change, negative = viability loss": "-34.2% (inactive)"}
{"smiles": "NC1=NC(=O)C(c2ccccc2)O1", "note": "(stereo not given)", "activity change, negative = viability loss": "1.53% (inactive)"}
{"smiles": "O=C(O)COc1nc(Cl)c(Cl)cc1Cl", "activity change, negative = viability loss": "-27.3% [at 92.7 µM] (inactive)"}
{"smiles": "NC(=O)[C@@H](CC1CC1)[C@@H](CCC(F)(F)F)C(=O)N[C@H]1N=C(c2ccccc2)c2cccc(F)c2NC1=O", "activity change, negative = viability loss": "-8.59% (inactive)"}
{"smiles": "CCN1C[C@]2(OC(=O)c3ccccc3NC(C)=O)CC[C@H](OC)[C@@]34[C@H]5CC6[C@@H](OC)C[C@](O)(C(C[C@@H]23)[C@@H]14)[C@@]5(O)[C@@H]6OC", "activity change, negative = viability loss": "-22.8% (inactive)"}
{"smiles": "CC(=O)[O][Hg][c]1ccccc1", "Potency": "1.46 µM (active)"}
{"smiles": "C=CCC1([C@H](C)CCC)C(=O)NC(=O)NC1=O", "activity change, negative = viability loss": "-20.9% [at 92.7 µM] (inactive)"}
{"smiles": "CC(=O)O[C@@]12CO[C@@H]1C[C@H](O)[C@@]1(C)C(=O)[C@H](O)C3=C(C)[C@@H](O)C[C@@](O)([C@@H](OC(=O)c4ccccc4)[C@H]21)C3(C)C", "activity change, negative = viability loss": "-15.6% (inactive)"}
{"smiles": "CN1[C@H]2CC(O)C[C@H]1[C@H]1O[C@H]12", "note": "(stereo not given in full)", "activity change, negative = viability loss": "-0.999% (inactive)"}
{"smiles": "Clc1ccccc1C(c1ccccc1)(c1ccccc1)n1cccn1", "activity change, negative = viability loss": "-2.66% (inactive)"}
{"smiles": "c1cc2ccc3cccc4ccc(c1)c2c34", "activity change, negative = viability loss": "-19.9% [at 92.7 µM] (inactive)"}
{"smiles": "C[C@]12CC[C@@H]3c4ccc(OC(=O)N(CCCl)CCCl)cc4CC[C@H]3[C@@H]1CC[C@@H]2OP(=O)(O)O", "activity change, negative = viability loss": "-16.5% (inactive)"}
{"smiles": "N[C@@H]1C[C@H]1c1ccccc1", "activity change, negative = viability loss": "1.22% (inactive)"}
{"smiles": "CCC1(c2cccc(O)c2)CCCCN(C)C1", "note": "(stereo not given)", "activity change, negative = viability loss": "-9.6% (inactive)"}
{"smiles": "COc1ccc(N(C(=O)Oc2c(C)cccc2C)c2ccnc(Nc3ccc(N4CCN(C)CC4)cc3)n2)c(OC)c1", "Potency": "12.6 µM (active)"}
{"smiles": "NC(=O)OCCCc1ccccc1", "activity change, negative = viability loss": "-5.22% (inactive)"}
{"smiles": "CCN(CC)CCOC(=O)C(O)(c1ccccc1)c1ccccc1", "activity change, negative = viability loss": "-3.92% (inactive)"}
{"smiles": "C1CCC(NC2CCCCC2)CC1", "activity change, negative = viability loss": "-1.89% (inactive)"}
{"smiles": "CN(C)[C@@H]1C(=O)C(C(N)=O)=C(O)[C@@]2(O)C(=O)C3=C(O)c4c(O)cccc4[C@@](C)(O)[C@H]3[C@H](O)[C@@H]12", "activity change, negative = viability loss": "-18.3% (inactive)"}
{"smiles": "Cc1ncc(CNC(=O)N(CCCl)N=O)c(N)n1", "activity change, negative = viability loss": "-19.8% (inactive)"}
{"smiles": "COC(=O)C1=CCCN(C)C1", "activity change, negative = viability loss": "1.69% (inactive)"}
{"smiles": "COc1cc(N)c(Cl)cc1C(=O)NC1CN2CCC1CC2", "note": "(stereo not given)", "activity change, negative = viability loss": "-7.34% (inactive)"}
{"smiles": "CCS(=O)(=O)C(C)(C)S(=O)(=O)CC", "activity change, negative = viability loss": "-14.3% (inactive)"}
{"smiles": "CCC1(CC)C(=O)C=CNC1=O", "activity change, negative = viability loss": "-9.19% (inactive)"}
{"smiles": "Oc1ccccc1-c1ccccc1", "activity change, negative = viability loss": "-10.3% (inactive)"}
{"smiles": "CCOC(=O)Nc1ccc(NCc2ccc(F)cc2)cc1N", "activity change, negative = viability loss": "6.21% (inactive)"}
{"smiles": "C1CN2CCC1CC2", "activity change, negative = viability loss": "-2.9% (inactive)"}
{"smiles": "CC(C)C(Br)C(=O)NC(N)=O", "note": "(stereo not given)", "activity change, negative = viability loss": "-17.1% (inactive)"}
